# Source: PubChem BioAssay (NCATS)
# Records with an inconclusive call do not appear. Entries that show only a call come without a potency. The source made the active and inactive calls. Calls come from the whole dose curve; as a rule, active = well fitted inhibition curve with a large enough effect; inconclusive = small, poorly fitted or top-dose-only effect; inactive = no such curve, though single readings can be large or run the other way.
# Biological target: Cytochrome P450 3A4 (Homo sapiens) (UniProt P08684)
# Test: qHTS Assay for Inhibitors and Substrates of Cytochrome P450 3A4 (AID 884); note: nearly all actives have a fitted effect of over 50% in size
# Conditions: recombinant CYP3A4, Luciferin-PPXE luminescence; series mostly up to 57.1 µM
# Procedure, shortened: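 20 nM human CYP3A4 with 25 uM Luciferin-PPXE (at KM) in 200 mM KPO4, preincubated 10 min with compound; NADPH regeneration started a 60 min RT reaction. Luciferin detected by luminescence, normalized to 57 uM ketoconazole as full inhibition.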
# Potency is the fitted concentration of half-maximal effect.
# Sequence of Cytochrome P450 3A4 (Homo sapiens) (P08684 whole entry, looked up): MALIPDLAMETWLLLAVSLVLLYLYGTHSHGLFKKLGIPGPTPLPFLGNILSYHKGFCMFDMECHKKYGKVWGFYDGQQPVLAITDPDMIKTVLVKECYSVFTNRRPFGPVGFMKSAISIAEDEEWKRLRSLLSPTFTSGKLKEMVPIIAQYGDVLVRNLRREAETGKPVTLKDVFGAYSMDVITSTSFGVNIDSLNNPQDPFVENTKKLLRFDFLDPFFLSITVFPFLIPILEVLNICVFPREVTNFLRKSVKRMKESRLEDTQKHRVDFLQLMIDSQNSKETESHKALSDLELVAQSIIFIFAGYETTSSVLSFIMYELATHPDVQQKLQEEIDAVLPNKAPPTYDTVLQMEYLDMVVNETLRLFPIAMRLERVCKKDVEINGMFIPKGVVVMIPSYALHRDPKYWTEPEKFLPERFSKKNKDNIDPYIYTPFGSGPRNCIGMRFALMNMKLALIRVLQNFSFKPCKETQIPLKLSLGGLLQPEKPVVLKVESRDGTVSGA
row,Compound,Potency
1,O=C(O)c1ccc(NS(=O)(=O)c2ccsc2C(=O)O)c(O)c1,inactive
2,CN(C)c1nc(N)c(C(=O)Nc2cccnc2)nc1Cl,inactive
3,CN(C)/C=N/c1cc(=O)[nH]c(=O)n1Cc1ccccc1,inactive
4,COC(=O)[C@@H]1C[C@@]2(O)[C@H](O)[C@H](O)[C@H](O)C[C@H]2N1Cc1cccc2ccccc12,inactive
5,CN(C)/C=N/c1cc(=O)n(Cc2ccccc2)c(=O)n1C,inactive
6,O=C(O)c1cc(C(F)(F)F)nc2c(C(F)(F)F)cccc12,inactive
7,O=C(N[C@@H](Cc1ccccc1)C(=O)O)c1ccccc1,inactive
8,COC(=O)[C@@H]1C[C@@]2(O)[C@H](O)[C@H](O)[C@H](O)C[C@H]2N1Cc1cc(F)ccc1F,inactive
9,CCCN1[C@H](C(=O)OC)C[C@@]2(O)[C@@H](O)[C@@H](O)[C@@H](O)C[C@@H]12,inactive
10,OB(O)c1csc2ccccc12,inactive
11,COC(=O)c1ccc(CN2[C@H](C(=O)OC)C[C@@]3(O)[C@@H](O)[C@@H](O)[C@@H](O)C[C@@H]23)cc1,inactive
12,COC(=O)[C@@H]1C[C@@]2(O)[C@H](O)[C@H](O)[C@H](O)C[C@H]2N1Cc1ccc(N2CCOCC2)cc1,inactive
13,CC(=O)c1ccsc1B(O)O,inactive
14,COC(=O)[C@@H]1C[C@@]2(O)[C@@H](O)[C@@H](O)[C@@H](O)C[C@H]2N1Cc1ccc(Cl)cc1,inactive
15,COC(=O)[C@@H]1C[C@@]2(O)[C@H](O)[C@H](O)[C@H](O)C[C@H]2N1Cc1ccc(C)s1,inactive
16,CCC1=C2CC[C@H]3C(=O)NC(=O)[C@H]3[C@H]2[C@@]2(C)C(=NCC(=O)OC)OC(=O)N2C1=O,inactive
17,OB(O)c1cc2ccccc2o1,inactive
18,CC(C)Cn1c(N)c(C(=O)COC(=O)c2cc(-c3ccccc3)nc3ccccc23)c(=O)n(C)c1=O,inactive
19,COC(=O)[C@@H]1C[C@@]2(O)[C@@H](O)[C@@H](O)[C@@H](O)C[C@H]2N1Cc1ccc(N2CCOCC2)cc1,inactive
20,COC(=O)c1ccc(C23CC4(C2)[C@H](CN(Cc2ccc(-c5ccccc5)cc2)[C@@H]4c2ccccc2)C3c2ccccc2)cc1 (stereo not given in full),inactive

row,Compound,Potency
1,CCC1=C2CC[C@H]3C(=O)N(C)C(=O)[C@H]3[C@H]2[C@@]2(Cc3ccccc3)C(=NCCOC)OC(=O)N2C1=O,10 µM (active)
2,c1ccc(-c2ccc(CN3C[C@@H]4C(c5ccccc5)C5(c6ccccc6)CC4(C5)[C@H]3c3ccccc3)cc2)cc1 (stereo not given in full),inactive
3,CCC1=C(OC(=O)N(CC)CC)N2C(=O)OC(=NCC3CC3)[C@]2(C)[C@H]2C1=CC[C@H]1C(=O)N(CC(=O)OC)C(=O)[C@H]12,7.94 µM (active)
4,N#Cc1ccc(C23CC4(C2)[C@H](CN(Cc2ccc(C(F)(F)F)cc2)[C@@H]4c2ccccc2)C3c2ccc(C(F)(F)F)cc2)cc1 (stereo not given in full),inactive
5,COC(=O)c1ccc(C23CC4(C2)[C@H](CN(Cc2ccc(-c5ccccc5)cc2)[C@@H]4c2ccccc2)C3c2ccc(C(F)(F)F)cc2)cc1 (stereo not given in full),inactive
6,CCC1=C2CC[C@H]3C(=O)N(C)C(=O)[C@H]3[C@H]2[C@@]2(C)C(=NCC(=O)OC)OC(=O)N2C1=O,inactive
7,COC(=O)[C@@H]1C[C@@]2(O)[C@H](O)[C@H](O)[C@H](O)C[C@H]2N1CC1CCCCC1,inactive
8,O=C(O)c1cc(C(F)(F)F)nc2ccccc12,inactive
9,OB(O)c1cc2ccccc2s1,inactive
10,CCC1=C(OC(=O)N(CC)CC)N2C(=O)OC(=NCC(=O)OC)[C@]2(C)[C@H]2C1=CC[C@H]1C(=O)N(CC)C(=O)[C@H]12,6.31 µM (active)
11,N#Cc1ccc(C23CC4(C2)[C@H](CN(Cc2ccc(C(F)(F)F)cc2)[C@@H]4c2ccccc2)C3c2ccc(Cl)nc2)cc1 (stereo not given in full),inactive
12,Cc1csc(B(O)O)c1,inactive
13,NC(=O)NCc1ccccc1,inactive
14,O=C(O)c1cc(-c2ccco2)nc2ccccc12,inactive
15,COC(=O)[C@@H]1C[C@@]2(O)[C@@H](O)[C@@H](O)[C@@H](O)C[C@H]2N1Cc1ccc(C(C)(C)C)cc1,12.6 µM (active)
16,CN1CCN(C(=O)c2nc3ccc(Cl)cc3[nH]2)CC1,inactive
17,Cn1c(=O)c(C(=O)COC(=O)c2cc(C3CC3)nc3ccccc23)c(N)n(Cc2ccccc2)c1=O,inactive
18,Cn1c(N)cc(=O)n(Cc2ccccc2)c1=O,inactive
19,CCCCCCCCCCCCCCCCCC(=O)NCCc1ccc(O)c(O)c1,inactive
20,O=[N+]([O-])c1ccccc1S(=O)(=O)NCC1CCC(CNCC2CCc3ccccc3C2)CC1 (stereo not given),inactive
